# Measurements taken from PubChem BioAssay (Tox21).
# A number with no mark means an inactive call. Results filed as inconclusive are left out. A call without a number means that no potency is given here. Calls of active or inactive are those of the source. Unless noted, calls follow the shape of the full dose curve.
# How the values were obtained:
# [1] = Nuclear factor erythroid 2-related factor 2/antioxidant responsive element (Nrf2/ARE) small molecule agonists: qHTS cell viability counter screen in human keratinocytes (AID 1919968; active = well fitted curve in the direction sought with a large enough effect in the repeat runs; an effect the other way counts as inactive or inconclusive; also: nearly all actives have a fitted effect of over 55% in size; also: potency is read from the fitted curve at half-maximal effect)
# Procedure, shortened: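 Parallel cytotoxicity read: KeratinoSens HaCaT cells, compound treatment 23 h, viability by CellTiter-Fluor fluorescence 1 h post-reagent.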
# [2] = molecular target: Gonadotropin-releasing hormone receptor (Homo sapiens) (UniProt P30968); assay: Human gonadotropin-releasing hormone receptor (GnRHR) small molecule agonists, calcium flux assay in GnRHR-HEK293 cells (AID 1920063); also: nearly all actives have a fitted effect of over 35% in size
# Procedure, shortened: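 Calcium flux, agonist mode, human GnRHR stably integrated in HEK293; dye 1 h at 37 C before compound; Ex/Em=480/540 kinetic read, 3 min; 15 concentrations, triplicate.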
# [3] = G protein-coupled receptor (GPCR) small molecule agonists, calcium flux assay: HEK293 wild type cell line counter screen (AID 1920065)
# Procedure, shortened: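 Non-specific calcium responders were flagged by adding DMSO-dissolved compounds to dye-loaded cells and reading 480/540 nm fluorescence each second for 3 min; ATP served as positive control.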
# [4] = p53 small molecule agonists, cell-based qHTS assay with human liver microsomes: qHTS cell viability counter screen (AID 1963579); also: nearly all actives have a fitted effect of over 45% in size; also: potency is read from the fitted curve at half-maximal effect
# Procedure, shortened: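 p53RE-bla cells, 4,000/well, dosed 5 hours after plating, with human liver microsomes (0.5 mg/mL final) plus NADPH (0.5 mg/mL final), 16 hours at 37 C. Viability read as CellTiter-Glo luminescence after 30 min at room temperature.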
# [5] = p53 small molecule agonists, cell-based qHTS assay with rat liver microsomes: qHTS cell viability counter screen (AID 1963580); also: nearly all actives have a fitted effect of over 45% in size; also: potency is read from the fitted curve at half-maximal effect
# Procedure, shortened: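 Cytotoxicity counter screen: intracellular ATP measured by CellTiter-Glo luminescence in the same wells as the beta-lactamase reporter read, on HCT-116 p53RE-bla cells exposed 16 h at 37 C to compounds with rat liver microsomes and NADPH, each 0.5 mg/mL final.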
# [6] = molecular target: 5-hydroxytryptamine receptor 2A (Homo sapiens) (UniProt P28223); assay: 5-hydroxytryptamine receptor 2A (HTR2A) small molecule antagonists, cell-based qHTS assay (AID 1963586); also: nearly all actives have a fitted effect of over 45% in size; also: potency is read from the fitted curve at half-maximal effect
# Procedure, shortened: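 CHO cells stably expressing human HTR2A were plated for 18 h at 37 C, then loaded with calcium dye for 1 h. Compounds were preincubated 5 min at room temperature before DOI (4 nM solution) was added. Kinetic fluorescence was read for 3 min.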
# [7] = molecular target: 5-hydroxytryptamine receptor 2A (Homo sapiens) (UniProt P28223); assay: 5-hydroxytryptamine receptor 2A (HTR2A) small molecule agonists, cell-based qHTS assay (AID 1963587); also: nearly all actives have a fitted effect of over 30% in size; also: potency is read from the fitted curve at half-maximal effect
# Procedure, shortened: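 CHO cells stably expressing human HTR2A, plated 18 h, loaded with calcium dye 1 h at 37 C. Agonist mode: compounds added and intracellular calcium fluorescence recorded kinetically for 2 min at 1 sec intervals.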
# [8] = molecular target: Muscarinic acetylcholine receptor M1 (Homo sapiens) (UniProt P11229); assay: Cholinergic receptor muscarinic 1 (CHRM1) small molecule antagonists, cell-based qHTS assay (AID 1963588); also: nearly all actives have a fitted effect of over 40% in size
# Procedure, shortened: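 Compounds were tested at 15 concentrations in three independent runs. Dye-loaded CHRM1-CHO cells were exposed 5 min at room temperature before stimulation by acetylcholine added at 50nM. Intracellular calcium was read kinetically on FDSS for 3 min.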
# [9] = molecular target: Muscarinic acetylcholine receptor M1 (Homo sapiens) (UniProt P11229); assay: Cholinergic receptor muscarinic 1 (CHRM1) small molecule agonists, cell-based qHTS assay (AID 1963589); also: nearly all actives have a fitted effect of over 35% in size
# Procedure, shortened: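 qHTS, 15-point titration, 3 independent runs: compounds pin-transferred onto dye-loaded CHRM1-CHO cells (human M1), calcium fluorescence followed every second to detect agonism.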
# [10] = cAMP Responsive Elements (CRE) small molecule agonists, cell-based qHTS assay (AID 1963590)
# Procedure, shortened: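 Quantitative HTS for CRE agonists: HEK 293T CRE-bla cells, overnight plating, 3 h compound incubation at 37 C/5% CO2, then 2 h room-temperature LiveBLAzer B/G FRET substrate loading.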
# [11] = cAMP Responsive Elements (CRE) small molecule antagonists, cell-based qHTS assay (AID 1963591; active = well fitted inhibition curve with a large enough effect in the signal ratio in the repeat runs, not every such curve was filed as active; the % refers to the signal ratio)
# Procedure, shortened: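 Fluorescence intensity from cleaved LiveBLAzer B/G substrate (2 h, room temperature) quantified CRE-bla activity in HEK 293T cells exposed 3 h to compound with 0.25 uM final NKH477.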
# [12] = molecular target: Beta-2 adrenergic receptor (Homo sapiens) (UniProt P07550); assay: Adrenergic beta2 receptor (ADRB2) small molecule antagonists, cell-based qHTS assay (AID 1963592); also: series mostly up to about 92 µM; nearly all actives have a fitted effect of over 50% in size
# Procedure, shortened: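 Assay format: CHO-ADRB2 cells, 18-20hr seeding at 37C/5% CO2, then compound plus 1nM isoproterenol agonist mix for 0.5hr RT. Homogeneous time-resolved fluorescence cAMP detection after 1hr, expressed as 665/615 nm ratio.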
# [13] = molecular target: D(2) dopamine receptor (Homo sapiens) (UniProt P14416); assay: Dopamine D2 receptor (DRD2) small molecule agonists, cell-based qHTS assay (AID 1963594); also: nearly all actives have a fitted effect of over 35% in size
# Procedure, shortened: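 HEK293 cells stably expressing human DRD2, pre-treated with PDE inhibitor Ro20-1724 (0.1 mM final) and compound 10 min at room temperature, then stimulated with NKH477 (200nM […]) for 30 min. cAMP read by HTRF (665/620 nm).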
# [14] = molecular target: KiSS-1 receptor (Homo sapiens) (UniProt Q969F8); assay: Human kisspeptin (KISS1R) small molecule agonists, calcium flux assay in KISS1R-HEK293 cells (AID 1920064; active = well fitted curve in the direction sought with a large enough effect in the repeat runs; an effect the other way counts as inactive or inconclusive; also: potency is read from the fitted curve at half-maximal effect)
# Procedure, shortened: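 Triplicate 15-concentration series were applied to dye-loaded human KISS1R HEK293 cells, and agonist-evoked calcium fluorescence was captured for 3 min.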
# [15] = p53 small molecule agonists, cell-based qHTS assay: qHTS cell viability counter screen (AID 1963581); also: nearly all actives have a fitted effect of over 45% in size
# Procedure, shortened: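 Multiplexed with the reporter read, a CellTiter-Glo step (30 min, room temperature) gauges ATP-based viability of HCT-116 p53RE-bla cells after 16 h compound incubation at 37 C.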
# [16] = molecular target: D(2) dopamine receptor (Homo sapiens) (UniProt P14416); assay: Dopamine D2 receptor (DRD2) small molecule antagonists, cell-based qHTS assay (AID 1963595; active = well fitted inhibition curve with a large enough effect in the signal ratio in the repeat runs, with a control signal flat; the % refers to the signal ratio)
# Procedure, shortened: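 Antagonism was scored as restored cAMP in HEK293-DRD2 cells. These cells were stimulated with 200 nM NKH477 and 12 nM quinpirole for 30 min at room temperature, in the presence of 0.1 mM Ro20-1724.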
# [17] = p53 small molecule agonists, cell-based qHTS assay with human liver microsomes (AID 1963577)
# Procedure, shortened: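 p53RE-bla cells, 4,000/well, compound added after 5 h, with human liver microsomes 0.5 mg/mL and NADPH 0.5 mg/mL final; 16 h at 37 C, then LiveBLAzer 2 h RT, fluorescence.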
# [18] = p53 small molecule agonists, cell-based qHTS assay with rat liver microsomes (AID 1963578)
# Procedure, shortened: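 p53RE-bla cells, 4,000/well, pre-incubated 5 h, then given compounds plus rat liver microsomes (0.5 mg/mL final) and NADPH (0.5 mg/mL final). Incubation 16 h at 37 C; beta-lactamase reporter read by LiveBLAzer fluorescence after 2 h at room temperature.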
# [19] = p53 small molecule agonists, cell-based qHTS assay (AID 1963582; active = well fitted activation curve with a large enough effect in the signal ratio in the repeat runs, not every such curve was filed as active; the % refers to the signal ratio)
# Procedure, shortened: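 Beta-lactamase reporter cells (p53RE-bla) treated with compounds for 16 h at 37 C; FRET substrate, 2 h, room temperature; fluorescence intensity.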
# [20] = molecular target: Beta-2 adrenergic receptor (Homo sapiens) (UniProt P07550); assay: Adrenergic beta2 receptor (ADRB2) small molecule agonists, cell-based qHTS assay (AID 1963593); also: potency is read from the fitted curve at half-maximal effect;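 as to activation: CHO cells stably overexpressing human ADRB2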
# Procedure, shortened: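 CHO cells stably over-expressing ADRB2 were plated overnight at 37C, then dosed with compounds plus a stimulation mix containing 100uM IBMX and 25uM Ro-20-1724 for 0.5hr at room temperature. cAMP was measured by HTRF competition, 1hr.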
# D(2) dopamine receptor (Homo sapiens), sequence (P14416 whole entry, looked up): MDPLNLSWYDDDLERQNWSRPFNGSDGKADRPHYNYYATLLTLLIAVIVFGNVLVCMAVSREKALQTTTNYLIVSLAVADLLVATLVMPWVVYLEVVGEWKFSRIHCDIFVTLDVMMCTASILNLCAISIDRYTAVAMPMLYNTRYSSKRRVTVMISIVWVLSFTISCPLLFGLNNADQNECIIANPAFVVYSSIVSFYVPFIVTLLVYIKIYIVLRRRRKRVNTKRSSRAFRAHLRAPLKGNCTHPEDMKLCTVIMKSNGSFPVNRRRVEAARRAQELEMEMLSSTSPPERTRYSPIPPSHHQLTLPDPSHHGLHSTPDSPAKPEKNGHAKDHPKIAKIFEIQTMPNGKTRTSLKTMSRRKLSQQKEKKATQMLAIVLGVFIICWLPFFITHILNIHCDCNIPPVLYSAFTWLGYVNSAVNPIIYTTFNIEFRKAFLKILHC
# Muscarinic acetylcholine receptor M1 (Homo sapiens), sequence (P11229 whole entry, looked up): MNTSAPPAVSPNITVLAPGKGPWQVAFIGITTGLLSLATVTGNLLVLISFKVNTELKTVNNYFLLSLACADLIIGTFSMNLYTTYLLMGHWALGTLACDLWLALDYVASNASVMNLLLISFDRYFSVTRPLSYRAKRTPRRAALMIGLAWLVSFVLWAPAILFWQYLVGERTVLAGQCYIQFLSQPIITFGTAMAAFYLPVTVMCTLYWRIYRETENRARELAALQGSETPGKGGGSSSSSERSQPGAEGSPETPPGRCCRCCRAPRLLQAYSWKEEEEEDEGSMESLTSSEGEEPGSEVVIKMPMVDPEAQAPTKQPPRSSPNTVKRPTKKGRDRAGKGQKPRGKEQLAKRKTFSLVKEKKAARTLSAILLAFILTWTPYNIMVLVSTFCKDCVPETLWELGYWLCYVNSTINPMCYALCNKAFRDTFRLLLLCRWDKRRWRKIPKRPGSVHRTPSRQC
# Beta-2 adrenergic receptor (Homo sapiens), sequence (P07550 whole entry, looked up): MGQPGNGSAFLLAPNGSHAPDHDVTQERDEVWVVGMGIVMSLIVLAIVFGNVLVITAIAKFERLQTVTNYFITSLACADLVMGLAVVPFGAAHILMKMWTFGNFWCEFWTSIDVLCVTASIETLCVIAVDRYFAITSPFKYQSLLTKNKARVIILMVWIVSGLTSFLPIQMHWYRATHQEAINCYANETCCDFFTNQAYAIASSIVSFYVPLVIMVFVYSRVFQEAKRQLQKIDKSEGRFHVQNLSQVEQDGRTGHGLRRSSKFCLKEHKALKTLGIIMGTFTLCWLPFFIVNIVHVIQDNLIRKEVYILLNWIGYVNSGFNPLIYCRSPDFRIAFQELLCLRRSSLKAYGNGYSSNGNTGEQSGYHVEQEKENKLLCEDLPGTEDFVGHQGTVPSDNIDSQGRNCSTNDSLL
# Gonadotropin-releasing hormone receptor (Homo sapiens), sequence (P30968 whole entry, looked up): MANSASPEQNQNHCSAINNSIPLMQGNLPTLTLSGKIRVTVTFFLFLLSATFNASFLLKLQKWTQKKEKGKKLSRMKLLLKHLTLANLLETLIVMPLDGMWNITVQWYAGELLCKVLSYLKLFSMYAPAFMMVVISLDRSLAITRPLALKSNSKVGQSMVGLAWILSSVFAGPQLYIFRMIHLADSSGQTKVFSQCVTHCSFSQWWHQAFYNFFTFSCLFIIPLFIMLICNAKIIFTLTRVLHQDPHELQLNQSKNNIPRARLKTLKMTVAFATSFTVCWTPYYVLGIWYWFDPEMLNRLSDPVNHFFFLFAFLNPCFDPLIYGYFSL
# 5-hydroxytryptamine receptor 2A (Homo sapiens), sequence (P28223 whole entry, looked up): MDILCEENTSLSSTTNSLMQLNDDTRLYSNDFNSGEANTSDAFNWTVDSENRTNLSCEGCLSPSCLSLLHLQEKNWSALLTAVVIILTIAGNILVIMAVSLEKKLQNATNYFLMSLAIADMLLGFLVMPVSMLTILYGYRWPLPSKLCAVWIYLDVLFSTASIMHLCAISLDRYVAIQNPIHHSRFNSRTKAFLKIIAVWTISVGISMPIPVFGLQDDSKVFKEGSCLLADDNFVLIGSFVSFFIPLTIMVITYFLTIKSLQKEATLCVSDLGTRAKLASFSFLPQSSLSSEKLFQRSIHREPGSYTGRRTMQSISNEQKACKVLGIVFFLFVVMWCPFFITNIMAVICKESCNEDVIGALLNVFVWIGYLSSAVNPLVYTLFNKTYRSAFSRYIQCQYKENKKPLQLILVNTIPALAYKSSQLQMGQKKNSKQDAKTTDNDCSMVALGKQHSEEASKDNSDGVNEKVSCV
# KiSS-1 receptor (Homo sapiens), sequence (Q969F8 whole entry, looked up): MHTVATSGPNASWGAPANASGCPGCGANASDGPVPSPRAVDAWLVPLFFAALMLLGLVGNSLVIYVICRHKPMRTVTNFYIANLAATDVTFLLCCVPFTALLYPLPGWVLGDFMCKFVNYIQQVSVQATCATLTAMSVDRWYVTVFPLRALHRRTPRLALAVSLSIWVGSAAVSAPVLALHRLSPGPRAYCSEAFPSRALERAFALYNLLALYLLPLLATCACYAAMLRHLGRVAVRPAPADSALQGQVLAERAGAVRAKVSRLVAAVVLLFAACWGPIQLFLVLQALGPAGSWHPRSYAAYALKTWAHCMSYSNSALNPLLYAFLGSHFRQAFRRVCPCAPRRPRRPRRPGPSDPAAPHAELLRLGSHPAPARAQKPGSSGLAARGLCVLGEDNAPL
SMILES,Potency [1],Potency [2],Potency [3],Potency [4],Potency [5],Potency [6],Potency [7],Potency [8],Potency [9],Potency [10],Potency [11],Potency [12],Potency [13],Potency [14],Potency [15],Potency [16],Potency [17],Potency [18],Potency [19],Potency [20]
BrCC1CO1 (centres undefined),inactive,inactive,inactive,inactive,inactive,inactive,inactive,inactive,inactive,inactive,inactive,inactive,inactive,–,–,–,–,–,–,–
CC(=O)[O-].CC(=O)[O-].O.O.[Zn+2],inactive,–,inactive,inactive,inactive,inactive,inactive,inactive,inactive,inactive,inactive,inactive,inactive,inactive,inactive,inactive,–,–,–,–
COc1cnc(OC)n2nc(NS(=O)(=O)c3c(OCC(F)F)cccc3C(F)(F)F)nc12,inactive,inactive,inactive,inactive,–,inactive,inactive,inactive,inactive,–,inactive,inactive,inactive,–,inactive,inactive,inactive,inactive,inactive,–
Clc1ccccc1-c1ccccc1Cl,55.3 µM (active),–,inactive,inactive,inactive,47.9 µM (active),inactive,inactive,inactive,inactive,–,inactive,inactive,inactive,inactive,inactive,inactive,inactive,inactive,–
CCCCCCC[CH2][Sn]([Cl])([Cl])[CH2]CCCCCCC,30.6 µM (active),–,inactive,inactive,inactive,inactive,inactive,inactive,inactive,inactive,–,inactive,inactive,48.9 µM (active),inactive,–,inactive,inactive,–,–
O=C1C=CC(=O)c2ccccc21,15.4 µM (active),–,inactive,–,20.4 µM (active),inactive,21.9 µM (active),inactive,inactive,–,–,inactive,inactive,inactive,inactive,–,inactive,inactive,inactive,–
CCCCCCCCc1ccc(O)cc1,43.5 µM (active),–,inactive,36.6 µM (active),48.8 µM (active),–,–,–,–,inactive,–,inactive,–,inactive,–,–,inactive,–,–,–
CCC(C)(c1ccc(O)cc1)c1ccc(O)cc1,–,inactive,inactive,inactive,inactive,inactive,inactive,inactive,inactive,inactive,inactive,inactive,–,inactive,–,inactive,inactive,inactive,–,inactive
ClC1=C(Cl)[C@]2(Cl)[C@@H]3[C@@H](Cl)[C@H]4O[C@H]4[C@@H]3C1(Cl)C2(Cl)Cl,–,inactive,inactive,inactive,inactive,inactive,inactive,inactive,inactive,–,–,–,–,inactive,inactive,–,inactive,inactive,–,61.1 µM (active)
Clc1ccc(Oc2ccccc2)cc1,–,inactive,inactive,inactive,–,–,inactive,inactive,inactive,inactive,inactive,inactive,inactive,inactive,inactive,inactive,inactive,inactive,inactive,inactive
CO/N=C(/C(=O)OC)c1ccccc1COc1ccccc1C,–,inactive,inactive,inactive,inactive,inactive,inactive,inactive,inactive,–,–,inactive,–,inactive,inactive,inactive,inactive,inactive,–,–
CCC(C)Br (centres undefined),–,inactive,inactive,inactive,–,inactive,inactive,–,inactive,inactive,inactive,inactive,inactive,inactive,inactive,inactive,inactive,inactive,inactive,–
